Here are results for 8 compounds from PubChem BioAssay (NCI).

Common to all, as to test: NCI-60 one-dose screen, 48 h (100 = growth as untreated, 0 = no growth, -100 = all killed)
Holding throughout (conditions): 10 µM unless noted

Assay [1] deals with HCT-15 colon.
In assay [2] the test system is HT29 colon.
For assay [3], the system named is SNB-75 CNS.
Assay [4] has as its system SNB-19 CNS.
Assay [5] relates to U251 CNS.
The subject of assay [6] is PC-3 prostate.
Assay [7] concerns SK-MEL-5 melanoma.
For assay [8], the system named is UACC-62 melanoma.
Assay [9] concerns LOX IMVI melanoma.
Assay [10] deals with SK-MEL-28 melanoma.
In assay [11] the test system is SK-MEL-2 melanoma.
Assay [12] concerns EKVX NSCLC.
The test system of assay [13] is SN12C renal.
The subject of assay [14] is UO-31 renal.
The subject of assay [15] is ACHN renal.
The test system of assay [16] is CAKI-1 renal.
Assay [17] deals with A498 renal.
In assay [18] the test system is CCRF-CEM leukemia.
The subject of assay [19] is MOLT-4 leukemia.
In assay [20] the test system is TK-10 renal.

The panel holds about 83,000 compounds, 20% with a hit somewhere; the sample as a whole holds those more often.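 The endpoint reported here, percent growth, reads 100 for growth as untreated, 0 for no net growth and -100 for all cells dead.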 Values without a mark were called inactive. Active and inactive are the calls of the source. How the source made its calls: active means growth percent below 10; inactive means the rest.

Regarding `CN1CC[C@@H]2[C@@]3(C)CC[C@H](O)C(C)(C)[C@@H]3CC[C@@]2(C)[C@]2(C)CC[C@@]3(CO)CCC(C)(C)C[C@@H]3C12` (some centres not stated), the growth in assay [1] was 72.7%; in [2], 40.3%; in assay [3], 87.7%; in assay [4], 94.5%; in [5] it was 73.9%; in [6], 79.6%. For the same compound, the growth in assay [7] was 95.6%; in assay [8], 93%; in assay [9] it was 84.8%; in assay [10], 88%; in [11], 102%; in assay [12], 100%. For the same compound, the growth in assay [13] is 91.9%; in assay [14] it was 68.2%; in assay [15], 99.8%; in assay [16], 84.1%; in assay [17], 97.1%; in [18] it was 76.2%. Moreover, the growth in [19] was 75.4%.
Turning to `C#CCn1cc(/C=N/Nc2nc(-c3ccc(Br)cc3)cs2)c2ccccc21`, the growth in assay [1] is 95.3%; in assay [2] it was 104%; in assay [3], 95.4%; in [4] it was 96.6%; in assay [5], 101%; in [6], 91.7%. For the same compound, the growth was 98.7% in assay [7]; 91.5% in assay [8]; 94.4% in [9]; 103% in assay [10]; 104% in assay [11]; 63.9% in [12]. Further, the growth was 95.1% in assay [13]; 81.4% in assay [14]; 98% in assay [15]; 106% in assay [16]; 94.7% in assay [17]; 101% in [18]. Moreover, in assay [19], the growth was 101%.
`C/C(=N\NC(=O)/C=C/CC(=O)O)c1nnn(-c2ccc([N+](=O)[O-])cc2)c1C`: the growth is 105% in assay [1]; 106% in assay [2]; 97.6% in [3]; 98.3% in assay [4]; 100% in assay [5]; 94.7% in assay [6]. Also, the growth in assay [7] was 99.2%; in [8] it was 101%; in assay [9], 101%; in [10], 114%; in assay [11], 99.5%; in [12], 101%. In addition, the growth is 101% in assay [13]; 87.8% in [14]; 104% in [15]; 91.5% in [16]; 110% in [17]; 109% in [18]. For the same compound, the growth in [19] is 105%.
Consider `O=C(NCCNc1cc(-c2cn(-c3ccccc3)nc2-c2cccc(O)c2)ccn1)Nc1cc(C(F)(F)F)cc(C(F)(F)F)c1`, for which the growth in assay [1] was 100%; in assay [2] it was 95.7%; in [3], 75.4%; in assay [4] it was 97%; in [5], 86.8%; in [6], 80.7%. Further, the growth is 96.8% in assay [7]; 94.1% in [8]; 88% in assay [9]; 93.7% in assay [11]; 90.6% in assay [12]; 95.5% in assay [13]. Further, the growth is 77.1% in [14]; 94.4% in assay [20]; 96.9% in assay [15]; 88.9% in [16]; 76.6% in assay [17]; 101% in [18]. The growth in assay [19] is 84.9%.
Regarding `O=[N+]([O-])c1ccc(NC(=S)NNC(=S)Nc2ccc(Br)cc2)cc1`, the growth in [1] was 42.1%; in [2], 95%; in [3] it was 121%; in [4], 98.6%; in assay [5], 88.4%; in assay [6], 75.3%. Besides, the growth in [7] is 92.7%; in assay [8], 48.5%; in assay [9], 60.9%; in [11], 105%; in assay [12] it was 83.5%; in assay [13] it was 88.3%. Besides, the growth in assay [14] was 70%; in assay [20] it was 127%; in assay [15], 70.8%; in assay [16], 75.6%; in assay [17], 82.5%; in [18] it was 89.1%. In addition, the growth in [19] was 74.9%.
As for `O=C(Nc1ccc(Cl)c(C(F)(F)F)c1)Nc1ccc2c(ccn2C(=O)c2cccc(F)c2)c1`, the growth in assay [1] is 17%; in [2], 39.8%; in assay [3], 55%; in assay [4] it was 39.7%; in assay [5], 23.3%; in assay [6] it was 9.11% (active). For the same compound, the growth in assay [7] is 62.9%; in [8], 39.7%; in assay [9], 38.4%; in [10], 46.6%; in assay [11], 45.3%; in assay [12] it was 30%. Besides, the growth in assay [13] is 42.9%; in assay [14] it was 35.6%; in assay [15], 17.7%; in [16] it was 29.1%; in assay [17] it was 70.3%; in [18], 15.8%. The growth in assay [19] is 10.9%.
For the compound `CC1=C(C)C(=O)C(Nc2ccc3c(c2)OCO3)=C(Br)C1=O`, the growth in assay [1] is 101%; in assay [2] it was 109%; in assay [3], 74.3%; in [4], 93.8%; in assay [5], 103%; in assay [6], 86%. Further, the growth is 90.2% in assay [7]; 87.4% in assay [8]; 77.2% in assay [9]; 114% in [11]; 76.3% in assay [12]; 102% in assay [13]. For the same compound, the growth was 88.1% in assay [14]; 150% in assay [20]; 100% in [15]; 95.6% in assay [16]; 95.2% in [17]; 11.6% in [18]. Besides, in assay [19], the growth is -10.2% (active).
`Cc1ccc2c(n1)C(=O)C(Cl)=C(Nc1ccc(C#N)cc1)C2=O`: the growth in assay [1] was 1.89% (active); in assay [2] it was 106%; in assay [3], 110%; in assay [4], 96.4%; in assay [5], 96.6%; in assay [6], 89.6%. Also, the growth in [7] is 98.9%; in [8] it was 95.7%; in assay [9], 70.4%; in [10], 99.8%; in assay [11], 104%; in assay [12] it was 93%. Moreover, the growth in assay [13] was 98%; in [14], 16.2%; in [15], -58.5% (active); in assay [16], 76.5%; in assay [17], 61.6%; in assay [18], 3.83% (active). The growth in assay [19] is 7.64% (active).
